# Experimental data as given in PubChem BioAssay AID1159580 (chemical genetic matrix, 2015).
# “And” between values parts separate entries of the source, which are not always exact repeats. Identical values can stand only once. Among all 5,500 compounds or so, about 2,000 (36%) were called active. Inconclusive results (about 18%) are left out. Some of the results follow. Values without a mark were called inactive. Cut-off read from the data, not from the text of the source: active = normalized growth mostly below about 0.91 (no sharp cut-off); inconclusive = no clear call, values can overlap the other calls; inactive = mostly above about 0.92.
# Assay: chemical genetic growth profiling, strain panel (AID 1159580);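 note: tested at 20 µM; growth read once vehicle control cultures reached saturation at 30 °C; 1 = growth at the plate median or of vehicle wells; lower values mean less growth of the strain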
# Details: S. cerevisiae deletion strains, growth OD
compound,measurement,setting,value
NC(N)=NCCN1CCCCCCC1,normalized growth,"locus YAL013W, strain DEP1, stronger effect = lower value",1
same,normalized growth,"locus YAL021C, strain ccr4, stronger effect = lower value",1.02
same,normalized growth,"locus YAL026C, strain drs2, stronger effect = lower value",1.02
same,normalized growth,"locus YAL030W, strain snc1, stronger effect = lower value",1.03
same,normalized growth,"locus YBL061C, strain skt5, stronger effect = lower value",1.03
same,normalized growth,"locus YBR009C, strain hhf1, stronger effect = lower value",1.03
same,normalized growth,"locus YBR021W, strain FUR4, stronger effect = lower value",1.01
same,normalized growth,"locus YBR023C, strain chs3, stronger effect = lower value",1.03
same,normalized growth,"locus YBR171W, strain sec66, stronger effect = lower value",1.06
same,normalized growth,"locus YBR229C, strain ROT2, stronger effect = lower value",1
same,normalized growth,"locus YBR231C, strain swc5, stronger effect = lower value",0.999
same,normalized growth,"locus YBR279W, strain paf1, stronger effect = lower value",1.02
same,normalized growth,"locus YCL011C, strain gbp2, stronger effect = lower value",1.04
same,normalized growth,"locus YCL016C, strain dcc1, stronger effect = lower value",1.02
same,normalized growth,"locus YCL029C, strain bik1, stronger effect = lower value",1.01
same,normalized growth,"locus YCL061C, strain MRC1, stronger effect = lower value",1.03
same,normalized growth,"locus YCL069W, strain vba3, stronger effect = lower value",1.03
same,normalized growth,"locus YCR088W, strain abp1, stronger effect = lower value",1.03
same,normalized growth,"locus YDL005C, strain med2, stronger effect = lower value",1.04
same,normalized growth,"locus YDL035C, strain GPR1, stronger effect = lower value",1.01
same,normalized growth,"locus YDL040C, strain nat1, stronger effect = lower value",1.02
same,normalized growth,"locus YDL074C, strain BRE1, stronger effect = lower value",1.01
same,normalized growth,"locus YDL101C, strain DUN1, stronger effect = lower value",1
same,normalized growth,"locus YDL185W, strain tfp1, stronger effect = lower value",1.01
same,normalized growth,"locus YDL192W, strain arf1, stronger effect = lower value",1.03
same,normalized growth,"locus YDR001C, strain nth1, stronger effect = lower value",1.02
same,normalized growth,"locus YDR069C, strain doa4, stronger effect = lower value",1.02
same,normalized growth,"locus YDR101C, strain arx1, stronger effect = lower value",1.01
same,normalized growth,"locus YDR137W, strain rgp1, stronger effect = lower value",1.04
same,normalized growth,"locus YDR159W, strain sac3, stronger effect = lower value",1.05
same,normalized growth,"locus YDR162C, strain NBP2, stronger effect = lower value",1
same,normalized growth,"locus YDR195W, strain ref2",1.01
same,normalized growth,"locus YDR297W, strain sur2, stronger effect = lower value",1.03
same,normalized growth,"locus YDR318W, strain mcm21, stronger effect = lower value",1.02
same,normalized growth,"locus YDR334W, strain swr1, stronger effect = lower value",1.03
same,normalized growth,"locus YDR335W, strain msn5, stronger effect = lower value",1.03
same,normalized growth,"locus YDR388W, stronger effect = lower value",1.02
same,normalized growth,"locus YDR392W, strain spt3, stronger effect = lower value",0.986
same,normalized growth,"locus YDR502C, strain sam2, stronger effect = lower value",1.01
same,normalized growth,"locus YEL003W, strain gim4, stronger effect = lower value",1.02
same,normalized growth,"locus YEL037C, strain rad23, stronger effect = lower value",1.03
same,normalized growth,"locus YEL061C, strain CIN8 (second series), stronger effect = lower value",1.02
same,normalized growth,"locus YEL061C, strain CIN8, stronger effect = lower value",1.01
same,normalized growth,"locus YER015W, strain faa2, stronger effect = lower value",1.03
same,normalized growth,"locus YER016W, strain bim1, stronger effect = lower value",1.02
same,normalized growth,"locus YER110C, stronger effect = lower value",1.03
same,normalized growth,"locus YER111C, strain swi4, stronger effect = lower value",1.03
same,normalized growth,"locus YER155C, strain BEM2 (second series), stronger effect = lower value",1
same,normalized growth,"locus YER155C, strain BEM2, stronger effect = lower value",0.998
same,normalized growth,"locus YER167W, strain BCK2, stronger effect = lower value",1
same,normalized growth,"locus YFR010W, strain ubp6, stronger effect = lower value",1.03
same,normalized growth,"locus YGL078C, strain dbp3, stronger effect = lower value",1.04
same,normalized growth,"locus YGL086W, strain mad1, stronger effect = lower value",1
same,normalized growth,"locus YGL167C, strain pmr1, stronger effect = lower value",1.05
same,normalized growth,"locus YGL173C, strain kem1, stronger effect = lower value",1.03
same,normalized growth,"locus YGL227W, strain vid30, stronger effect = lower value",1.03
same,normalized growth,"locus YGL240W, strain doc1, stronger effect = lower value",1.02
same,normalized growth,"locus YGL248W, strain PDE1, stronger effect = lower value",1.01
same,normalized growth,"locus YGL253W, strain hxk2, stronger effect = lower value",1.02
same,normalized growth,"locus YGR078C, strain PAC10, stronger effect = lower value",1
same,normalized growth,"locus YGR135W, strain pre9, stronger effect = lower value",1.02
same,normalized growth,"locus YGR252W, strain gcn5, stronger effect = lower value",0.994
same,normalized growth,"locus YHR013C, strain ard1, stronger effect = lower value",1.05
same,normalized growth,"locus YHR027C, strain rpn1, stronger effect = lower value",1.03
same,normalized growth,"locus YHR030C, strain SLT2, stronger effect = lower value",1.01 and 0.977
same,normalized growth,"locus YHR079C, strain IRE1 (second series), stronger effect = lower value",1.02
same,normalized growth,"locus YHR079C, strain IRE1, stronger effect = lower value",0.983
same,normalized growth,"locus YHR094C, strain hxt1, stronger effect = lower value",1.02
same,normalized growth,"locus YHR129C, strain ARP1, stronger effect = lower value",1
same,normalized growth,"locus YHR142W, strain chs7, stronger effect = lower value",1.05
same,normalized growth,"locus YHR200W, strain rpn10, stronger effect = lower value",1.03
same,normalized growth,"locus YIL066C, strain RNR3, stronger effect = lower value",1.01
same,normalized growth,"locus YIL073C, strain SPO22, stronger effect = lower value",1.04
same,normalized growth,"locus YIL125W, strain kgd1, stronger effect = lower value",1.02
same,normalized growth,"locus YIR030C, strain dcg1, stronger effect = lower value",1.02
same,normalized growth,"locus YJL092W, strain hpr5, stronger effect = lower value",1.03
same,normalized growth,"locus YJL095W, strain BCK1 (second series), stronger effect = lower value",1.02
same,normalized growth,"locus YJL095W, strain BCK1, stronger effect = lower value",1.01 and 0.982
same,normalized growth,"locus YJL115W, strain asf1, stronger effect = lower value",1.03
same,normalized growth,"locus YJL129C, strain trk1, stronger effect = lower value",1.06
same,normalized growth,"locus YJL134W, strain LCB3, stronger effect = lower value",1
same,normalized growth,"locus YJL154C, strain vps35, stronger effect = lower value",1.01
same,normalized growth,"locus YJL164C, strain tpk1, stronger effect = lower value",1.04
same,normalized growth,"locus YJL166W, strain qcr8, stronger effect = lower value",1.04
same,normalized growth,"locus YJL168C, strain set2, stronger effect = lower value",1.03
same,normalized growth,"locus YJL187C, strain SWE1 (second series), stronger effect = lower value",1.01
same,normalized growth,"locus YJL187C, strain SWE1, stronger effect = lower value",1.04
same,normalized growth,"locus YJR043C, strain POL32, stronger effect = lower value",1
same,normalized growth,"locus YJR066W, strain TOR1, stronger effect = lower value",0.932
same,normalized growth,"locus YKL009W, strain mrt4, stronger effect = lower value",1.02
same,normalized growth,"locus YKL068W, stronger effect = lower value",1.01
same,normalized growth,"locus YKL085W, strain MDH1 (second series), stronger effect = lower value",1.01
same,normalized growth,"locus YKL085W, strain MDH1, stronger effect = lower value",1.01
same,normalized growth,"locus YKL160W, strain elf1, stronger effect = lower value",1.04
same,normalized growth,"locus YKR001C, strain vps1, stronger effect = lower value",1.03
same,normalized growth,"locus YKR026C, strain gcn3, stronger effect = lower value",1.03
same,normalized growth,"locus YKR091W, strain srl3, stronger effect = lower value",1.02
same,normalized growth,"locus YLL001W, strain dnm1, stronger effect = lower value",1.02
same,normalized growth,"locus YLL026W, stronger effect = lower value",1.03
same,normalized growth,"locus YLL041C, strain sdh2, stronger effect = lower value",1.02
same,normalized growth,"locus YLR027C, strain aat2, stronger effect = lower value",1.02
same,normalized growth,"locus YLR039C, strain RIC1, stronger effect = lower value",1
same,normalized growth,"locus YLR058C, strain SHM2, stronger effect = lower value",1.01
same,normalized growth,"locus YLR102C, strain apc9, stronger effect = lower value",1.02
same,normalized growth,"locus YLR113W, strain HOG1, stronger effect = lower value",0.985
same,normalized growth,"locus YLR221C, strain rsa3, stronger effect = lower value",1.05
same,normalized growth,"locus YLR258W, strain gsy2, stronger effect = lower value",1.03
same,normalized growth,"locus YLR262C, strain YPT6 (second series), stronger effect = lower value",1.25 [resistant] (active)
same,normalized growth,"locus YLR262C, strain YPT6, stronger effect = lower value",1.03
same,normalized growth,"locus YLR268W, strain sec22, stronger effect = lower value",1.02
same,normalized growth,"locus YLR320W, strain mms22, stronger effect = lower value",1.05
same,normalized growth,"locus YLR330W, strain CHS5, stronger effect = lower value",1.01
same,normalized growth,"locus YLR342W, strain FKS1 (second series), stronger effect = lower value",1.02
same,normalized growth,"locus YLR342W, strain FKS1, stronger effect = lower value",1.06
same,normalized growth,"locus YLR357W, strain rsc2, stronger effect = lower value",1.03
same,normalized growth,"locus YLR370C, strain arc18, stronger effect = lower value",1.03
same,normalized growth,"locus YLR371W, strain rom2, stronger effect = lower value",1.02
same,normalized growth,"locus YLR384C, strain iki3, stronger effect = lower value",1.03
same,normalized growth,"locus YLR418C, strain cdc73, stronger effect = lower value",1.03
same,normalized growth,"locus YML016C, strain PPZ1, stronger effect = lower value",1.01
same,normalized growth,"locus YML032C, strain rad52, stronger effect = lower value",1.02
same,normalized growth,"locus YML120C, strain ndi1, stronger effect = lower value",1.04
same,normalized growth,"locus YML124C, strain tub3, stronger effect = lower value",1.03
same,normalized growth,"locus YMR058W, strain fet3, stronger effect = lower value",1.02
same,normalized growth,"locus YMR078C, strain ctf18, stronger effect = lower value",1.02
same,normalized growth,"locus YMR125W, strain sto1, stronger effect = lower value",1.03
same,normalized growth,"locus YMR129W, stronger effect = lower value",1.02
same,normalized growth,"locus YMR205C, strain PFK2, stronger effect = lower value",1.05
same,normalized growth,"locus YMR223W, strain ubp8, stronger effect = lower value",1.02
same,normalized growth,"locus YMR231W, strain pep5, stronger effect = lower value",1.04
same,normalized growth,"locus YMR307W, strain GAS1, stronger effect = lower value",0.992
same,normalized growth,"locus YNL067W, strain RPL9B, stronger effect = lower value",1
same,normalized growth,"locus YNL071W, strain lat1, stronger effect = lower value",1.03
same,normalized growth,"locus YNL128W, strain TEP1, stronger effect = lower value",1.02
same,normalized growth,"locus YNL183C, strain NPR1, stronger effect = lower value",0.959
same,normalized growth,"locus YNL209W, strain ssb2, stronger effect = lower value",0.87 (active)
same,normalized growth,"locus YNL233W, strain BNI4, stronger effect = lower value",1.01
same,normalized growth,"locus YNL248C, strain rpa49, stronger effect = lower value",1.04
same,normalized growth,"locus YNL250W, strain rad50, stronger effect = lower value",1.01
same,normalized growth,"locus YNL271C, strain bni1, stronger effect = lower value",1.02
same,normalized growth,"locus YNL298W, strain CLA4, stronger effect = lower value",1.03
same,normalized growth,"locus YNL307C, strain MCK1, stronger effect = lower value",1.02
same,normalized growth,"locus YNL322C, strain KRE1 (second series), stronger effect = lower value",1.05
same,normalized growth,"locus YNL322C, strain KRE1, stronger effect = lower value",1
same,normalized growth,"locus YNR049C, strain mso1, stronger effect = lower value",1.03
same,normalized growth,"locus YNR052C, strain pop2, stronger effect = lower value",1.01
same,normalized growth,"locus YOL012C, strain htz1",0.825
same,normalized growth,"locus YOL147C, strain pex11, stronger effect = lower value",1.02
same,normalized growth,"locus YOR001W, strain rrp6, stronger effect = lower value",0.997
same,normalized growth,"locus YOR061W, strain CKA2, stronger effect = lower value",1.01
same,normalized growth,"locus YOR069W, strain VPS5, stronger effect = lower value",1
same,normalized growth,"locus YOR070C, strain gyp1, stronger effect = lower value",1.05
same,normalized growth,"locus YOR080W, strain dia2, stronger effect = lower value",1.03
same,normalized growth,"locus YOR083W, strain WHI5, stronger effect = lower value",1.03
same,normalized growth,"locus YOR106W, strain vam3, stronger effect = lower value",1.05
same,normalized growth,"locus YOR136W, strain idh2, stronger effect = lower value",1.02
same,normalized growth,"locus YOR144C, strain elg1, stronger effect = lower value",1.02
same,normalized growth,"locus YOR184W, strain ser1, stronger effect = lower value",1.03
same,normalized growth,"locus YOR231W, strain MKK1, stronger effect = lower value",0.993
same,normalized growth,"locus YOR265W, strain rbl2, stronger effect = lower value",1.05
same,normalized growth,"locus YOR270C, strain vph1, stronger effect = lower value",1.07
same,normalized growth,"locus YOR290C, strain snf2, stronger effect = lower value",0.981
same,normalized growth,"locus YOR316C, strain cot1, stronger effect = lower value",1.02
same,normalized growth,"locus YPL051W, strain arl3, stronger effect = lower value",1.02
same,normalized growth,"locus YPL055C, strain LGE1, stronger effect = lower value",1.01
same,normalized growth,"locus YPL078C, strain atp4, stronger effect = lower value",1.03
same,normalized growth,"locus YPL106C, strain sse1, stronger effect = lower value",1.02
same,normalized growth,"locus YPL240C, strain hsp82, stronger effect = lower value",1.04
same,normalized growth,"locus YPL256C, strain CLN2, stronger effect = lower value",0.977
same,normalized growth,"locus YPR119W, strain clb2, stronger effect = lower value",1.03
same,normalized growth,"locus YPR141C, strain kar3, stronger effect = lower value",1.02
same,normalized growth,"locus YPR163C, strain tif3, stronger effect = lower value",1.03
same,normalized growth,"locus YPR167C, strain met16, stronger effect = lower value",1.02
same,normalized growth,"strain wtn01, stronger effect = lower value",1.03
